Assay results reported in the supplement of paper PMC7595190.

Key:
Assay in all cases: CellTox Green cytotoxicity fluorescence relative to DMSO vehicle (fold of vehicle RFU); higher = more cell death (loss of membrane integrity), active = 2 or more
CMK = system: CMK
Method in brief: (§1)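 CellTox Green reagent was added when MV4-11, CMK and Kasumi-1 cells were seeded at 4.0 × 10^4 cells per well, and single compounds from the Selleckchem apoptosis library were added at final 0.01, 0.1 and 1 µM in DMSO (vehicle 0.1% DMSO). Fluorescence at Ex 485 nm and Em 520 nm was read after 24, 48 and 72 h at 37 °C, 5% CO2. The reported cytotoxicity corresponds to loss of membrane integrity, given as fold of the DMSO vehicle.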

Kasumi-1 = system: Kasumi-1
Method in brief: as §1

MV4-11 = system: MV4-11
Method in brief: as §1

Measured: CellTox Green cytotoxicity fluorescence

Cn1cc(-c2ccc3c(c2)CCN3C(=O)Cc2cccc(C(F)(F)F)c2)c2c(N)ncnc21
inactive: CMK; 0.01 µM, 24 h 0.971 | CMK; 0.01 µM, 48 h 0.966 | CMK; 0.01 µM, 72 h 0.935 | CMK; 0.1 µM, 24 h 0.981 | CMK; 0.1 µM, 48 h 0.987 | CMK; 0.1 µM, 72 h 0.978 | CMK; 1 µM, 24 h 0.972 | CMK; 1 µM, 48 h 1.01 | CMK; 1 µM, 72 h 0.913 | Kasumi-1; 0.01 µM, 24 h 1.07 | Kasumi-1; 0.01 µM, 48 h 1.03 | Kasumi-1; 0.01 µM, 72 h 1.02 | Kasumi-1; 0.1 µM, 24 h 1.01 | Kasumi-1; 0.1 µM, 48 h 1.05 | Kasumi-1; 0.1 µM, 72 h 1.07 | Kasumi-1; 1 µM, 24 h 0.955 | Kasumi-1; 1 µM, 48 h 1.02 | Kasumi-1; 1 µM, 72 h 1.08 | MV4-11; 0.01 µM, 24 h 0.987 | MV4-11; 0.01 µM, 48 h 0.984 | MV4-11; 0.01 µM, 72 h 0.979 | MV4-11; 0.1 µM, 24 h 0.986 | MV4-11; 0.1 µM, 48 h 0.981 | MV4-11; 0.1 µM, 72 h 0.977 | MV4-11; 1 µM, 24 h 1.05 | MV4-11; 1 µM, 48 h 1.34 | MV4-11; 1 µM, 72 h 1.77

COc1cc(C(=O)O)ccc1NC(=O)[C@@H]1N[C@@H](CC(C)(C)C)[C@](C#N)(c2ccc(Cl)cc2F)[C@H]1c1cccc(Cl)c1F [Idasanutlin]
inactive: CMK; 0.01 µM, 24 h 0.938 | CMK; 0.01 µM, 48 h 0.944 | CMK; 0.01 µM, 72 h 0.96 | CMK; 0.1 µM, 24 h 0.943 | CMK; 0.1 µM, 48 h 0.953 | CMK; 0.1 µM, 72 h 1.01 | CMK; 1 µM, 24 h 0.963 | CMK; 1 µM, 48 h 1.01 | CMK; 1 µM, 72 h 0.933 | Kasumi-1; 0.01 µM, 24 h 1.01 | Kasumi-1; 0.01 µM, 48 h 0.971 | Kasumi-1; 0.01 µM, 72 h 0.962 | Kasumi-1; 0.1 µM, 24 h 0.966 | Kasumi-1; 0.1 µM, 48 h 0.949 | Kasumi-1; 0.1 µM, 72 h 0.947 | Kasumi-1; 1 µM, 24 h 1.01 | Kasumi-1; 1 µM, 48 h 1.03 | Kasumi-1; 1 µM, 72 h 1.03 | MV4-11; 0.01 µM, 24 h 0.983 | MV4-11; 0.01 µM, 48 h 0.967 | MV4-11; 0.01 µM, 72 h 0.97 | MV4-11; 0.1 µM, 24 h 0.971 | MV4-11; 0.1 µM, 48 h 0.958 | MV4-11; 0.1 µM, 72 h 0.972 | MV4-11; 1 µM, 24 h 0.967 | MV4-11; 1 µM, 48 h 1.03 | MV4-11; 1 µM, 72 h 1.1

Cc1nc(Nc2ncc(C(=O)Nc3c(C)cccc3Cl)s2)cc(N2CCN(CCO)CC2)n1 [Dasatinib Monohydrate]
inactive: CMK; 0.01 µM, 24 h 1.01 | CMK; 0.01 µM, 48 h 1.02 | CMK; 0.01 µM, 72 h 1.07 | CMK; 0.1 µM, 24 h 1.02 | CMK; 0.1 µM, 48 h 1.04 | CMK; 0.1 µM, 72 h 0.987 | CMK; 1 µM, 24 h 1 | CMK; 1 µM, 48 h 1.05 | CMK; 1 µM, 72 h 1.09 | Kasumi-1; 0.01 µM, 24 h 1.03 | Kasumi-1; 0.01 µM, 48 h 1.09 | Kasumi-1; 0.01 µM, 72 h 1.13 | Kasumi-1; 0.1 µM, 24 h 1.02 | Kasumi-1; 0.1 µM, 48 h 1.15 | Kasumi-1; 0.1 µM, 72 h 1.23 | Kasumi-1; 1 µM, 24 h 0.928 | Kasumi-1; 1 µM, 48 h 1.13 | Kasumi-1; 1 µM, 72 h 1.24 | MV4-11; 0.01 µM, 24 h 1 | MV4-11; 0.01 µM, 48 h 0.989 | MV4-11; 0.01 µM, 72 h 0.978 | MV4-11; 0.1 µM, 24 h 0.993 | MV4-11; 0.1 µM, 48 h 0.983 | MV4-11; 0.1 µM, 72 h 0.97 | MV4-11; 1 µM, 24 h 1.02 | MV4-11; 1 µM, 48 h 1.01 | MV4-11; 1 µM, 72 h 1.01

NS(=O)(=O)C#Cc1ccccc1 [Pifithrin-m]
inactive: CMK; 0.01 µM, 24 h 0.969 | CMK; 0.01 µM, 48 h 0.96 | CMK; 0.01 µM, 72 h 0.939 | CMK; 0.1 µM, 24 h 1.01 | CMK; 0.1 µM, 48 h 1 | CMK; 0.1 µM, 72 h 0.998 | CMK; 1 µM, 24 h 1 | CMK; 1 µM, 48 h 1.04 | CMK; 1 µM, 72 h 0.96 | Kasumi-1; 0.01 µM, 24 h 0.994 | Kasumi-1; 0.01 µM, 48 h 0.986 | Kasumi-1; 0.01 µM, 72 h 0.979 | Kasumi-1; 0.1 µM, 24 h 1 | Kasumi-1; 0.1 µM, 48 h 0.98 | Kasumi-1; 0.1 µM, 72 h 0.98 | Kasumi-1; 1 µM, 24 h 0.987 | Kasumi-1; 1 µM, 48 h 0.985 | Kasumi-1; 1 µM, 72 h 0.983 | MV4-11; 0.01 µM, 24 h 0.989 | MV4-11; 0.01 µM, 48 h 1 | MV4-11; 0.01 µM, 72 h 1 | MV4-11; 0.1 µM, 24 h 0.994 | MV4-11; 0.1 µM, 48 h 0.987 | MV4-11; 0.1 µM, 72 h 0.979 | MV4-11; 1 µM, 24 h 1.02 | MV4-11; 1 µM, 48 h 1.02 | MV4-11; 1 µM, 72 h 1.03

Fc1ccc(CNc2ncnc3ccc(F)cc23)cc1 [Spautin-1]
inactive: CMK; 0.01 µM, 24 h 0.96 | CMK; 0.01 µM, 48 h 1.08 | CMK; 0.01 µM, 72 h 1.16 | CMK; 0.1 µM, 24 h 0.971 | CMK; 0.1 µM, 48 h 0.943 | CMK; 0.1 µM, 72 h 0.916 | CMK; 1 µM, 24 h 0.983 | CMK; 1 µM, 48 h 0.967 | CMK; 1 µM, 72 h 0.917 | Kasumi-1; 0.01 µM, 24 h 1.03 | Kasumi-1; 0.01 µM, 48 h 1.04 | Kasumi-1; 0.01 µM, 72 h 0.987 | Kasumi-1; 0.1 µM, 24 h 1 | Kasumi-1; 0.1 µM, 48 h 1 | Kasumi-1; 0.1 µM, 72 h 0.997 | Kasumi-1; 1 µM, 24 h 1.04 | Kasumi-1; 1 µM, 48 h 1.01 | Kasumi-1; 1 µM, 72 h 1.01 | MV4-11; 0.01 µM, 24 h 0.982 | MV4-11; 0.01 µM, 48 h 0.965 | MV4-11; 0.01 µM, 72 h 0.962 | MV4-11; 0.1 µM, 24 h 0.962 | MV4-11; 0.1 µM, 48 h 0.942 | MV4-11; 0.1 µM, 72 h 0.936 | MV4-11; 1 µM, 24 h 1.03 | MV4-11; 1 µM, 48 h 1.02 | MV4-11; 1 µM, 72 h 1.02

CN(C)CCCCC(=O)Nc1ccc(NC(=S)NC(=O)c2ccc(C(C)(C)C)cc2)cc1 [Tenovin-6]
inactive: CMK; 0.01 µM, 24 h 0.978 | CMK; 0.01 µM, 48 h 0.97 | CMK; 0.01 µM, 72 h 0.94 | CMK; 0.1 µM, 24 h 1 | CMK; 0.1 µM, 48 h 0.991 | CMK; 0.1 µM, 72 h 0.973 | CMK; 1 µM, 24 h 1.01 | CMK; 1 µM, 48 h 1.03 | CMK; 1 µM, 72 h 0.875 | Kasumi-1; 0.01 µM, 24 h 0.99 | Kasumi-1; 0.01 µM, 48 h 0.965 | Kasumi-1; 0.01 µM, 72 h 0.966 | Kasumi-1; 0.1 µM, 24 h 0.947 | Kasumi-1; 0.1 µM, 48 h 0.912 | Kasumi-1; 0.1 µM, 72 h 0.879 | Kasumi-1; 1 µM, 24 h 0.958 | Kasumi-1; 1 µM, 48 h 1 | Kasumi-1; 1 µM, 72 h 1.01 | MV4-11; 0.01 µM, 24 h 1 | MV4-11; 0.01 µM, 48 h 0.993 | MV4-11; 0.01 µM, 72 h 0.989 | MV4-11; 0.1 µM, 24 h 0.986 | MV4-11; 0.1 µM, 48 h 0.964 | MV4-11; 0.1 µM, 72 h 0.952 | MV4-11; 1 µM, 24 h 1.02 | MV4-11; 1 µM, 48 h 1.02 | MV4-11; 1 µM, 72 h 1.05
